Assay results as given in ChEMBL document CHEMBL1201862, “PubChem BioAssay data set” (2004).
Among all 310,000 compounds or so, about 1,900 (0.61%) were called active. Not shown: some 8% with an inconclusive outcome. The rule behind the calls is not given here. Only a selection was taken, and actives are over-represented in it overall.

Experiment: qHTS for Stage-Specific Inhibitors of Vaccinia Orthopoxvirus: mCherry Reporter Primary qHTS.
Assay type: functional
Settings: read-out: Potency

With `Cc1cccc2c1N(CCCCI)C=S2C` (stereo not drawn) as the molecule, how does the AC50 read?
The AC50 was 4.47 µM (active).

Which AC50 does the source give for `C[C@H]1O[C@@H](O[C@H]2[C@@H](O)C[C@H](O[C@H]3[C@@H](O)C[C@H](O[C@H]4CC[C@@]5(C)[C@H](CC[C@@H]6[C@@H]5CC[C@]5(C)[C@@H](C7=CC(=O)OC7)[C@@H](O)C[C@]65O)C4)O[C@@H]3C)O[C@@H]2C)C[C@H](O)[C@@H]1O` [GITOXIN] here?
The AC50 was 355 µM (active).

For `CN(C)C(=O)CCc1ccc2c3c([nH]c2c1)[C@]1(C)[C@@H](C(=O)N2CCCCC2)C[C@H](CC(=O)NCCN2CCOCC2)C(=O)N1CC3`, which AC50 is on record?
The AC50 was 316 µM (active).
